In the library only some 4.6% were active in any assay of this set; here they are far more common.
USP10 block – inhibitors of human USP10 deubiquitinase; Ubiquitin carboxyl-terminal hydrolase 10 (Homo sapiens), Q14694; purified USP10, Ub-rhodamine fluorescence, 60 min; inhibition, % at 20 µM; 1.1% of 47,000 active
USP7 block – inhibitors of human USP7 deubiquitinase. Ubiquitin carboxyl-terminal hydrolase 7 (Homo sapiens), Q93009. purified USP7, Ub-rhodamine cleavage fluorescence. inhibition, % at 20 µM. 0.3% of 47,000 active
Target sequence (Q93009 whole entry, looked up): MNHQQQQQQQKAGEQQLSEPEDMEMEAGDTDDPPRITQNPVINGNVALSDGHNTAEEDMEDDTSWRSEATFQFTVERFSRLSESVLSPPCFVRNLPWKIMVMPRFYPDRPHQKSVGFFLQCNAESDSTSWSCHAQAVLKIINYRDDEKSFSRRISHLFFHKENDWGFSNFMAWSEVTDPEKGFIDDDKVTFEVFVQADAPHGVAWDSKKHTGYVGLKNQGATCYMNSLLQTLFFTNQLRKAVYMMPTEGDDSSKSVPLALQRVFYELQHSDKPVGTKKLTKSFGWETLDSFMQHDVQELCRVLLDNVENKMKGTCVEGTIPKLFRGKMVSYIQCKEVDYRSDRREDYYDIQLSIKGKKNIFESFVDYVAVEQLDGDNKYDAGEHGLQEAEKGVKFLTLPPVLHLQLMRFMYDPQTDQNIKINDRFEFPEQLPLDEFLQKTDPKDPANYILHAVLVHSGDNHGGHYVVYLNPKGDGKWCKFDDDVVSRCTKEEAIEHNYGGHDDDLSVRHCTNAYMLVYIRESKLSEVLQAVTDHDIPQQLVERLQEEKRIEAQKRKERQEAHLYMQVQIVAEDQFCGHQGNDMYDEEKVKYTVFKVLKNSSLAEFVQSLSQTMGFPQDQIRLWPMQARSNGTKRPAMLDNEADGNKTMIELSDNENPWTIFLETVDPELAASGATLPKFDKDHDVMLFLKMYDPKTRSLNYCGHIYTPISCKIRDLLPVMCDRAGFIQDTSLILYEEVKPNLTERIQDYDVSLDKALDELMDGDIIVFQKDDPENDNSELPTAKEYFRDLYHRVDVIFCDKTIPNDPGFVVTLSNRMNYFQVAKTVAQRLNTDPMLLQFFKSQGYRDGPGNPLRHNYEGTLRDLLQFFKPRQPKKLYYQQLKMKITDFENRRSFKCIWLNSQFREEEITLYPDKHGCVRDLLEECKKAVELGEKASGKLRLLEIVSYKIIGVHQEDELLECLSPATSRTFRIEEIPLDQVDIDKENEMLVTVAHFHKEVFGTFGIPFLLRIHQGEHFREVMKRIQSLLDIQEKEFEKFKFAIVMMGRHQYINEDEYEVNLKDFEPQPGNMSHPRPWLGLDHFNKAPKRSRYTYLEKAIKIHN
USP8 inh – inhibitors of human USP8 deubiquitinase. Ubiquitin carboxyl-terminal hydrolase 8 (Homo sapiens), P40818. purified USP8, Ub-rhodamine cleavage fluorescence, 30 min. inhibition, % at 20 µM. 4.2% of 47,000 active
UCHL1 block – inhibitors of human UCHL1 deubiquitinase; purified UCHL1, Ub-rhodamine cleavage fluorescence; inhibition, % at 20 µM; 0.2% of 47,000 active
Numbers stand for hits; - = inactive. No stated cut-off is given here; in the data, active means inhibition above about 30%; inactive means the rest.

SMILES	USP10 block	USP7 block	USP8 inh	UCHL1 block
O=c1[nH][nH]c(=O)c2n[nH]nc12	-	-	92	-
COc1ccc(-c2cc(C(=O)NCc3cccnc3)on2)cc1OC	-	-	-	-
O=C(CCc1ccc(S(=O)(=O)N2CCOCC2)cc1)NC(c1ccccc1)c1ccccc1	-	-	-	-
O=c1c2cnc(N3CCCCC3)nc2ccn1Cc1ccc2c(c1)OCO2	-	-	42	-
O=C1C(=O)N(c2nc3ccc(F)cc3s2)C(c2ccc(F)cc2)/C1=C(\O)c1ccc(F)cc1 (configuration not stated)	61	-	-	-
Cc1c(Cl)cccc1NC(=O)c1[nH]nc2c1COc1ccccc1-2	-	-	35	-
CNc1nccnc1C1CN(C(=O)c2c(C(C)C)noc2C)CCO1 (configuration not stated)	-	-	32	-
COc1cccc(CNC(=O)CSc2nc(-c3ccco3)nc3cc(=O)[nH]n23)c1	-	-	-	-
O=C(COc1ccc(Cl)cc1)Nc1noc(-c2cccs2)n1	-	-	85	-
Nc1cc(OC(=O)c2ccco2)nn1S(=O)(=O)c1ccc(Cl)cc1	-	-	-	-
O=C(CCCC(=O)c1ccccc1)Nc1ccc(F)cc1Cl	-	-	35.1	-
COc1ccc(CCNC(=O)c2c(N)n(-c3cccc(Cl)c3)c3nc4ccccc4nc23)cc1	-	-	61.5	-
CCOc1ccc(CNC(=O)CCn2cnc3ccccc3c2=O)cc1	-	-	64	-
CC1=C[C@H]2N(c3ccccc31)[C@H](C(=O)C(C)(C)C)[C@@H](C(=O)c1ccco1)[C@]21C(=O)Nc2ccccc21	-	-	-	-
Cn1c(=O)c2c(nc3n(CCO)c(-c4ccc(Cl)cc4)cn23)n(C)c1=O	-	-	-	-
Cc1cccc(C(=O)Nc2cccc(SC(C(=O)Nc3ccc(Cl)c(C(=O)O)c3)c3ccccc3)c2)c1 (configuration not stated)	69	-	44	-
NC1=NN(c2ccccc2)C(=O)C1Sc1nnnn1-c1ccccc1 (configuration not stated)	-	-	-	-
COc1cccc(CN2C(=O)c3cc4occc4n3CC2(C)C(=O)NC2CCCCCC2)c1 (configuration not stated)	-	-	-	-
O=C(Oc1coc(CSc2ncccn2)cc1=O)c1c(F)cccc1F	-	-	46	-
O=C(NCc1ccco1)c1ccc(Cn2c(SCc3ccccc3)nc3ccncc32)cc1	-	59	35	-
COc1ccc(N2CCN(c3ccc(Cl)cc3[N+](=O)[O-])CC2)cc1	-	-	33.1	-
CNC(=O)c1cc2nc(N(C)C)n(-c3ccc(OC)cc3)c2s1	-	-	78	-
CC(C)COC(=O)N1[C@@H](c2ccccc2)[C@@H](CO)C[C@]12CCCCN(CCO)C2=O	-	-	-	-
Cc1ccccc1CS(=O)(=O)c1cn(CC(=O)N2CCCC2)c2ccccc12	-	-	-	-
Cc1ccc(-c2cc(=O)n(CC(=O)Nc3ccc(C(C)C)cc3)cn2)cc1	42.5	-	33.8	-
SMILES	USP10 block	USP7 block	USP8 inh	UCHL1 block
Cc1cc(C(=O)Nc2ccc3nc(N4CCN(c5ncccn5)CC4)cc(C)c3c2)ccc1[N+](=O)[O-]	-	-	-	-
O=C(Nc1ccc(F)cc1)c1noc2c1CCc1sccc1-2	-	-	-	-
N#CCCc1c(-c2ccccc2)nc2[nH]c3ccccc3n2c1=O	-	-	39	-
O=C(NCCc1ccccc1F)c1ccc(N2C(=O)CCS2(=O)=O)cc1	-	-	-	-
Cc1c(C)n(-c2ccccc2)c2ncn(CC(=O)NCc3ccccc3F)c(=O)c12	-	-	34	-
CSc1nc2ncn(CC(=O)Nc3ccc(Br)cc3)c(=O)c2s1	-	-	82.1	-
COC(=O)c1nn(-c2ccc(Cl)cc2)c(=O)cc1Sc1ccc(C)cc1	-	-	53	-
O=C(Nc1ccc(C(=O)N2CCCC2)cc1CS(=O)(=O)c1ccc(Cl)cc1)c1ccc(F)cc1	-	-	-	-
COc1ccc(-c2cc(-c3nnc(COC(=O)c4cccc([N+](=O)[O-])c4C)o3)c3ccccc3n2)cc1OC	-	-	68	-
COc1ccc(C(=O)N2CCOC(c3nc(C)cc(=O)[nH]3)C2)cc1F (configuration not stated)	-	-	-	-
COc1ccc(CCNC(=O)c2c(N)n(-c3cccc(F)c3)c3nc4ccccc4nc23)cc1	-	-	35.9	-
COc1ccc([N+](=O)[O-])cc1NC(=O)C(C)OC(=O)CSc1ccc2ccccc2c1 (configuration not stated)	-	-	-	-
CC(C)C(=O)N1CCc2cc(-c3csc(NC(=O)CN4CCc5ccccc5C4)n3)ccc21	-	-	50	-

Screening results deposited in PubChem by Buhrlage Lab, Dana-Farber Cancer Institute and Novartis Institutes for BioMedical Research (Cambridge, Mass).
